# Most compounds without a hit are left out; they make up all but 17% or so of the library.
# ClpP mod: qHTS Assay for Activators of ClpP. purified B. subtilis ClpP, FRET peptide cleavage, 20 min. Potency, µM (series often up to 57.5 µM), inactives show at the highest dose activity change, negative = active. ATP-dependent Clp protease proteolytic subunit (Bacillus subtilis (strain 168)), P80244. AID 651965, 2013. 340,000 compounds, 1.9% hits; active means well fitted falling curve with a large enough effect; inconclusive means small, poorly fitted or top-dose-only effect; inactive means no such curve, though single readings can be large or run the other way; further: the source files actives as falling curves though it sought activators and does not explain the sign; nearly all actives have a fitted effect of over 65% in size
# Target sequence (P80244 whole entry, looked up): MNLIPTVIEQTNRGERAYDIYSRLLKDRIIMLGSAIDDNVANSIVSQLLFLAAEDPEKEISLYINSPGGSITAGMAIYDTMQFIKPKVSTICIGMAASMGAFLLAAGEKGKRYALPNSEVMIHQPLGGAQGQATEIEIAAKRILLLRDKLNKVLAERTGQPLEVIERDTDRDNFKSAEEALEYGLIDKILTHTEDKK
#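 Buffer: 100 mM Tris/HCl pH8, 100 mM KCl, 0.05% low protease BSA, 2.5% glycerol, 0.01% Tween-20. ClpP 10 microg/mL final; 20 min RT; delta FRET normalized to ADEP and DMSO controls.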
# TDP1 cell CPT: DT40-hTDP1 cell growth loss with CPT; 420,000 compounds, 12% hits; Potency, µM (doses to about 46.2 µM), inactives show at the highest dose activity change, negative = growth inhibition, actives largely listed as inhibitors; chicken DT40 Tdp1-/-;hTDP1 cells + 20 nM CPT, ATP luminescence, 48 h; AID 686979; further: on the % scale 0 is the no-effect control and ±100 the full control effect; nearly all actives have a fitted effect of over 55% in size
#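 Cell growth measured by CellTiter-Glo luminescence after a minimum 48 h, 37 C compound exposure with 20 nM CPT in Tdp1-knockout DT40 cells stably expressing hTDP1, seeded 400/well; qHTS titration format.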
# TDP1 block: inhibitors of human tyrosyl-DNA phosphodiesterase TDP1; Q9NUW8; recombinant TDP1, AlphaScreen DNA substrate cleavage; Potency, µM (highest dose often 130 µM), without a hit: at the top dose activity change, negative = inhibition, usual class: inhibitors; 350,000 compounds, 0.28% hits; further: on the % scale 0 is the no-effect control and ±100 the full control effect; nearly all actives have a fitted effect of over 40% in size
#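 AlphaScreen read-out: signal falls as enzyme removes the 3' tyrosine-FITC from a 5'-biotinylated DNA oligo (15 nM, 5 min, RT). Enzyme was E. coli-made recombinant Tdp1 at 1 nM, exposed to compound for 15 min beforehand; beads 10 ug/ml, 10 min.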
# TDP1 cell noCPT: qHTS for Inhibitors of human tyrosyl-DNA phosphodiesterase 1 (TDP1): qHTS in cells in absence of CPT; DT40 Tdp1-/- hTDP1 cells, no CPT, ATP luminescence, 48 h; Potency, µM (series often up to 46.2 µM), for the others: at the highest dose activity change, negative = growth inhibition, most hits filed as inhibitors; 420,000 compounds, 15% hits; AID 686978, 2013; further: on the % scale 0 is the no-effect control and ±100 the full control effect; nearly all actives have a fitted effect of over 55% in size
#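 Chicken DT40 Tdp1-/- cells stably complemented with human TDP1 were seeded at 400 cells/well with DMSO in place of 20 nM camptothecin. After compound pinning, cells grew at least 48 hr at 37 °C; viability read by CellTiter-Glo luminescence.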
# Active calls of the source: *; u = inconclusive; x = not tested or not shown; [ ] = another dose, or the depositor's remark. Unless noted, the call rests on the fitted dose curve; in most records, active means well fitted curve in the direction sought with a large enough effect; inconclusive means small, poorly fitted or top-dose-only effect, or another doubt; inactive means no such curve, though single readings can be large; an effect the other way counts as inactive or inconclusive. Potency means the concentration at half of the fitted maximal effect.
SMILES,ClpP mod,TDP1 cell CPT,TDP1 block,TDP1 cell noCPT
CC(=O)N1c2ccc(S(=O)(=O)NCCC(=O)N3CCCC(C)C3)cc2CC1C (centres undefined),-0.8%,18.4µM*,2.1%,u
Cc1cc(NC(=O)c2cccc(C(=O)Nc3cc(C)on3)n2)no1,u,0.184µM*,2.2%,0.651µM*
Cc1ccc(-n2nc(C)c3c(C(=O)NCCc4ccc(S(N)(=O)=O)cc4)cc(C)nc32)cc1,20.7%,u,1.1%,u
CCc1nc(N)c(C#N)c(-c2ccco2)c1C,-13.2%,-1.4%,0.0%,-1.1%
CC1CCCC(NC(=O)C2CCCN2S(=O)(=O)c2cccc3nsnc23)C1C (centres undefined),0.2%,u,0.0%,14.6µM*
COc1ccc(/C=C/C2=C[C@]3(C)C[C@]2(C)[C@H](c2ccc(OC)cc2)CC3=O)cc1,x,x,-7.5%,x
COc1ccc2cc(C(=O)NCc3ccccc3CN3CCCC3)ccc2c1,3.7%,u,0.6%,u
O=C(N/N=C\c1c(O)ccc2ccccc12)c1ccc(S(=O)(=O)N2CCCCC2)cc1,2.3%,3.26µM*,8.2%,3.66µM*
COc1ccc(NC(=O)[C@@H]2CC=C[C@@H]3CCN(Cc4ccc(Cl)c(Cl)c4)C(=O)[C@@H]32)cc1,-4.3%,u,x,u
C(=N\Nc1nc(-c2ccccc2)cs1)/c1ccco1,-3.7%,20.6µM*,7.0%,14.6µM*
Cc1cc(C)c(NC(=O)CSc2nc(=O)n(Cc3cccnc3)c3c2CCC3)c(C)c1,-16.2%,-3.5%,2.6%,1.5%
O=C(NCc1ccccc1)c1cc(C2CCCCN2S(=O)(=O)c2ccccc2)on1 (centres undefined),0.3%,u,x,25.9µM*
Cc1ccc(C(=O)c2oc3ccccc3c2NC(=O)c2cc(-c3cc(C)ccc3O)n[nH]2)cc1,2.5%,16.4µM*,x,13µM*
CC1CCN(S(=O)(=O)c2nnc(NC(=O)c3cccc([N+](=O)[O-])c3)s2)CC1,1.2%,-26.2%,2.7%,-7.5%
Cc1ccc2c(=O)cc(C(=O)Nc3c(C(=O)c4ccccc4)oc4ccccc34)oc2c1C,-1.9%,-9.4%,2.5%,-11.3%
CCOC(=O)C1CCN(c2nc3c(S(=O)(=O)c4ccc(C)c(C)c4)nnn3c3ccc(Cl)cc23)CC1,3.9%,u,1.0%,u
COc1ccccc1-c1noc2ncnc(Nc3ccccc3C)c12,-7.8%,23.1µM*,x,14.6µM*
CCOC(=O)CNC(=O)N1CCN(c2nnc(C)c3c(C)n(-c4ccc(Cl)cc4)nc23)CC1,-24.8%,10.9%,12.3%,-13.2%
CCCCNC(=O)C1C(c2ccccc2)=Nc2ccccc2N1C(=O)c1ccc(C)cc1 (centres undefined),-2.5%,13µM*,x,u
CSCCC(NC(=O)c1ccco1)C(=O)Nc1ccc(C)c(S(=O)(=O)N2CCOCC2)c1 (centres undefined),-2.5%,1.7%,x,-10.8%
O=C1C=C(NCc2ccc(Cl)c(Cl)c2)C2(CCCCC2)O1,0.4%,u,-5.7%,16.4µM*
Cc1ccc(-c2cc(C3C4C=CCC(C)C4C(=O)N3Cc3ccccc3)ccc2F)cc1 (centres undefined),x,x,5.6%,x
O=C1C=C(c2cccc(Br)c2)C[C@@H](c2ccc3c(c2)OCO3)C1,-0.8%,u,2.7%,23.1µM*
O=C(COc1ccccc1)NC(=S)N1CCc2ccccc21,-9.2%,u,5.6%,16.4µM*
COc1ccccc1-c1nnc(-c2ccc(N3CCOCC3)cc2)o1,17.8µM*,u,-4.4%,20.6µM*
SMILES,ClpP mod,TDP1 cell CPT,TDP1 block,TDP1 cell noCPT
COc1cccc(-c2cc(C(F)(F)F)nc(-n3cc(C)cn3)n2)c1,-11.2%,14.6µM*,4.6%,16.4µM*
CC(C)Oc1ccc(CNC(=O)C2=Cc3ccccc3OC2)cc1,-2.8%,20.6µM*,5.3%,u
CC[C@]12c3[nH]c4ccc(OC)cc4c3CCN1C(=O)C(CC(=O)NCCC1=CCCCC1)C[C@@H]2C(=O)N1CCN(C(=O)C2CC2)CC1 (some centres undefined),-0.2%,u,x,-4.6%
COC(=O)C1=C(C)N(c2ccc(Cl)c(Cl)c2)C(=O)C1,2.0%,5.17µM*,4.9%,5.17µM*
Cc1cccc(CNc2ncncc2-c2cccnc2)c1,x,-6.5%,x,-11.4%
Cc1cccc(CNC(=O)c2ccc(C)c(-n3c(C)nc4cccnc43)c2)c1,-16.2%,u,2.8%,u
CCN(C(=O)Cn1nc2c3cc(F)ccc3n(Cc3cccc(C)c3)cc-2c1=O)c1cccc(C)c1,-5.0%,-5.3%,11.3%,-1.2%
O=C(Nc1ccc(Cl)cc1)N1CCCN(Cc2ccccc2F)C1,0.7%,25.1µM*,4.0%,u

# Screening data as filed in PubChem BioAssay.
